The experiment relates to primary human hepatic stellate cells (donor 1). In words: scaled lipid accumulation score (0 = DMSO-like, 1 = nortriptyline-like); higher = stronger HSC inactivation (lipid re-accumulation), active = hit call of the paper. Conditions: 48 h. The protocol: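 Primary lipid accumulation screen in primary human hepatic stellate cell myofibroblasts (donor 1, passage 8) in 384-well plates. 100 nL of library compound was pin-transferred into 30 µL medium in duplicate, and cells were treated for 48 h. The 'Scaled' score combines distance from plate baseline, toxicity and reproducibility penalties, and is normalised to nortriptyline (positive) and DMSO (negative) controls on each plate. A hit is defined as scaled >0.85 or among the top 3 wells per plate.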

The mark [1] stands for this setting: library stock concentration: 10 mM.
Setting [2] is: library stock concentration: 1 mM.
Where [3] appears, read: library stock concentration: 3.33 mM.

Where a name gives a salt, the structure may show the parent alone. Screen size: about 5,800 compounds; about 620 (11%) showed activity. The sample holds actives, similar compounds and a random draw of the others, so the mix is not that of the screen. A number with no mark means an inactive call.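 How the source made its calls: active = score above a cut-off or among the top three wells of a plate; in these data no inactive exceeds 0.85.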

With `Clc1ccc(N2CC3CCC(C2)N3)nn1`, under setting [1], the “scaled lipid accumulation score” value was ≤ -0.07.
The same measure, in the same setting: the value for `C[N+]1(C)[C@@H]2CC(OC(=O)[C@H](CO)c3ccccc3)C[C@H]1[C@@H]1O[C@@H]12` (single isomer, unassigned; (-)) [(-)-Scopolamine methyl nitrate] was ≤ 0.
In the case of `CC(=O)O[C@H]1CC[C@@]2(C)C(=CC[C@@H]3[C@@H]2CC[C@]2(C)C(=O)CC[C@@H]32)C1` [Dehydroisoandosterone 3-acetate], the “scaled lipid accumulation score” value was ≤ 0.
Regarding `CC(=O)O[C@H]1CC[C@@]2(C)C(=CC[C@@H]3[C@@H]2CC[C@]2(C)C(=O)CC[C@@H]32)C1` [Prasterone acetate], under setting [1], the “scaled lipid accumulation score” value is 0.103.
On the same count and under the same terms, the value for `CCN(CC)CCO[C@H]1CC[C@@]2(C)C(=CC[C@@H]3[C@@H]2CC[C@]2(C)C(=O)CC[C@@H]32)C1.Cl` was 1.39 (active).
Consider `CCN(CC)CCO[C@H]1CC[C@@]2(C)C(=CC[C@@H]3[C@@H]2CC[C@]2(C)C(=O)CC[C@@H]32)C1`, for which the “scaled lipid accumulation score” value under setting [2] was 0.116.
Turning to `CC(C)NC(C)Cc1ccc(I)cc1` (stereo unspecified) [Iofetamine hydrochloride], under setting [1], the “scaled lipid accumulation score” value is 0.757.
Consider `COP(=S)(OC)Oc1ccc(SC)c(C)c1`, for which the “scaled lipid accumulation score” value under setting [1] was ≤ 0.
With `CO[C@H](C)[C@](O)(C(=O)OCC1=CCN2CC[C@H](O)[C@@H]12)C(C)C` [Heliotrine], the “scaled lipid accumulation score” value is ≤ 0.
For the compound `CO/C1=C\C(C)=C\[C@@H](C)[C@@H](O)[C@@H](C)C/C(C)=C/C=C/[C@H](OC)[C@@H]([C@@H](C)[C@@H](O)[C@H](C)[C@@]2(O)C[C@@H](O)[C@H](C)[C@@H](C(C)C)O2)OC1=O` [Bafilomycin A1], the “scaled lipid accumulation score” value (library stock concentration: 800 uM) was 1.08 (active).
With `CCCN(CCC)C1CCc2cccc(O)c2C1` (stereo unspecified) [8-Hydroxy-DPAT hydrobromide], the “scaled lipid accumulation score” value under setting [1] was 0.055.
Consider `CCCN(CCC)C1CCc2cccc(O)c2C1` (stereo unspecified), for which the “scaled lipid accumulation score” value under setting [1] was ≤ -0.07.
Regarding `O=C(O)CCC(CP(=O)(O)O)C(=O)O` (stereo unspecified) [PMPA (NAALADase inhibitor)], under setting [1], the “scaled lipid accumulation score” value was ≤ -0.006.
As to `CCCCC/C=C\C/C=C\C/C=C\C/C=C\CCCC(=O)NCCCC(=O)O` [N-Arachidonoyl-.gamma.-Aminobutyric Acid], the “scaled lipid accumulation score” value under setting [2] was 0.032.
For `CCN1C[C@]2(COC)CC[C@H](OC)[C@]34C5C[C@@H]6[C@@H](OC)C[C@@]7(OCO[C@@]7(C13)[C@@H](O)C24)C5[C@H]6OC` (stereo partly specified) [Delcorine], the “scaled lipid accumulation score” value was ≤ 0.
As for `CN(C)C(=S)SSC(=S)N(C)C` [Thiram] [listing 1 of 2 here], the “scaled lipid accumulation score” value (library stock concentration: 8.3 mM) is 0.965 (active).
For the compound `CN(C)C(=S)SSC(=S)N(C)C` [Thiram] [listing 2 of 2 here], the “scaled lipid accumulation score” value under setting [1] is 0.163.
Consider `Ic1ccccc1CNC1C2CCN(CC2)C1C(c1ccccc1)c1ccccc1` [L-703,606 oxalate salt hydrate], for which the “scaled lipid accumulation score” value under setting [1] was 0.063.
Turning to `CN1CCC(c2ccc(F)cc2)C(COc2ccc3c(c2)OCO3)C1` (stereo unspecified), the “scaled lipid accumulation score” value (library stock concentration: 9.7 mM) was 0.664.
For the compound `CCCCCC(/C=C/C=O)OO` (stereo unspecified) [4-hydroperoxy 2-Nonenal], the “scaled lipid accumulation score” value under setting [2] is 0.019.
In the case of `O=C1NC(=O)c2c1c1c3ccccc3n3c1c1c2c2ccccc2n1C1CCC3O1`, the “scaled lipid accumulation score” value under setting [1] was 1.3 (active).
Turning to `COC(=O)[C@]1(O)C[C@@H]2O[C@@]1(C)n1c3ccccc3c3c4c(c5c6ccccc6n2c5c31)C(=O)NC4` [K-252a, Nocardiopsis sp.], under setting [3], the “scaled lipid accumulation score” value was 0.362.
As for `O=C1NC(=O)c2c1c1c3ccccc3n3c1c1c2c2ccccc2n1[C@H]1CC[C@@H]3O1`, the “scaled lipid accumulation score” value under setting [3] was 0.338.
With `Cc1sc2c(c1C)C(c1ccc(Cl)cc1)=N[C@H](CC(=O)OC(C)(C)C)c1nnc(C)n1-2`, the “scaled lipid accumulation score” value (library stock concentration: 80 uM) was ≤ 0, the “scaled lipid accumulation score” value (library stock concentration: 400 uM) was ≤ 0, the “scaled lipid accumulation score” value (library stock concentration: 2 mM) was ≤ 0 and the “scaled lipid accumulation score” value under setting [1] is ≤ 0.
Turning to `CC[C@@]1(O)C[C@H](O[C@H]2C[C@H](N(C)C)[C@H](O)[C@H](C)O2)c2c(cc3c(c2O)C(=O)c2c(O)ccc(O)c2C3=O)[C@H]1C(=O)OC` [Pyrromycin], under setting [1], the “scaled lipid accumulation score” value was ≤ 0.
Turning to `C[C@@H]1O[C@@H](O[C@H]2C[C@@H](O)[C@]3(CO)[C@H]4[C@H](O)C[C@]5(C)[C@@H](C6=CC(=O)OC6)CC[C@]5(O)[C@@H]4CC[C@]3(O)C2)[C@H](O)[C@H](O)[C@H]1O` [Ouabain] [listing 1 of 2 here], under setting [1], the “scaled lipid accumulation score” value was 1.13 (active).
For `C[C@@H]1O[C@@H](O[C@H]2C[C@@H](O)[C@]3(CO)C4C(CC[C@]3(O)C2)[C@@]2(O)CC[C@H](C3=CC(=O)OC3)[C@@]2(C)C[C@H]4O)[C@H](O)[C@H](O)[C@H]1O` (stereo partly specified) [Ouabain], under setting [1], the “scaled lipid accumulation score” value was 0.993 (active).
On to `C[C@@H]1CC[C@@]2(OC1)O[C@H]1C[C@H]3[C@@H]4CC=C5C[C@@H](O[C@@H]6O[C@H](CO)[C@@H](O[C@@H]7O[C@@H](C)[C@H](O)[C@@H](O)[C@H]7O)[C@H](O)[C@H]6O[C@@H]6O[C@@H](C)[C@H](O)[C@@H](O)[C@H]6O)CC[C@]5(C)[C@H]4CC[C@]3(C)[C@H]1[C@@H]2C` [Dioscin], for which the “scaled lipid accumulation score” value under setting [3] is 0.577 and the “scaled lipid accumulation score” value under setting [1] is 0.255.
Consider `C[C@@H]1O[C@@H](O[C@@H]2C=C3CC[C@@H]4[C@H](CC[C@]5(C)[C@@H](c6ccc(=O)oc6)CC[C@]45O)[C@@]3(C)CC2)[C@H](O)[C@H](O)[C@H]1O` [Proscillaridin A], for which the “scaled lipid accumulation score” value is 0.768.
In the case of `C[C@@H]1O[C@@H](O[C@@H]2C[C@@H](O)[C@]3(CO)[C@H]4[C@H](O)C[C@]5(C)[C@@H](C6=CC(=O)OC6)CC[C@]5(O)[C@@H]4CC[C@]3(O)C2)[C@H](O)[C@H](O)[C@H]1O` [Ouabain], the “scaled lipid accumulation score” value under setting [1] was 1 (active).
Same read-out and setting: the figure for `C[C@@H]1O[C@@H](O[C@H]2C[C@@H](O)[C@]3(CO)[C@@H]4C(CC[C@]3(O)C2)[C@@]2(O)CC[C@H](C3COC(=O)C3)[C@@]2(C)C[C@H]4O)[C@H](O)[C@H](O)[C@H]1O` (stereo partly specified) [Dihydroouabain] is 0.964 (active).
On to `C[C@@H]1O[C@@H](O[C@H]2C[C@@H](O)[C@]3(CO)[C@H]4[C@H](O)C[C@]5(C)[C@@H](C6=CC(=O)OC6)CC[C@]5(O)[C@@H]4CC[C@]3(O)C2)[C@H](O)[C@H](O)[C@H]1O` [Ouabain] [listing 2 of 2 here], for which the “scaled lipid accumulation score” value (library stock concentration: 8.6 mM) is 0.734.

Source of the values: the supplement of paper PMC9135407.
